From PubChem BioAssay AID1346428 (National Center for Advancing Translational Sciences (NCATS), 2018)
The whole screen tested about 48,000 compounds, of which about 1,200 (2.5%) were called active. Roughly 2% stayed inconclusive and do not appear here.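 How the source made its calls: active means activation of at least 60% and not above a set upper limit (about 1 call in 100 departs from these limits); inconclusive means activation of 40% to 60%, or above that upper limit; inactive means activation under 40%.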 What follows is part of a selection rich in actives, with near analogues and random picks from the rest.

target: Probable G-protein coupled receptor 32 (Homo sapiens) (UniProt O75388); assay: qHTS for Agonists of Human Resolvin D1 Receptor DRV1; conditions: CHO-K1 GPR32 beta-arrestin PathHunter luminescence, 90 min; at 76.9 µM; stronger effect = higher value; zero percent set by DMSO-only wells
Source text: Endogenous resolution of inflammation is known to be transduced through various GPCRs and their natural mediators of lipid nature. Resolvin D1 (RvD1) is one of the active players in resolution of acute inflammation through regulation of anti-inflammatory pathways; it is known to enhance phagocytosis of human macrophages, limits neutrophils infiltration, etc. […] The search for GPR32-activating small molecules with anti-inflammatory effects similar to its natural omega-3 derivative ligand in order to use them as research tools for further studies of inflammation and its resolution was the goal of this screening project. For primary screening assay, we used CHO-K1 GPR32 beta-arrestin cell line (DiscoveRx, #93-0321C2A) and the PathHunter(R) beta-Arrestin Assay (DiscoveRx) which measures recruitment of beta-arrestin to the GPR32 and generates chemiluminescent signal. These engineered cells stably transfected with GPR32 co-express GPR32-fused small 42-amino acid fragment of beta-Gal called ProLinktrade mark, and […] -tagged beta-Arrestin fusion protein. When GPR32 is activated by a ligand, it stimulates binding of beta -Arrestin to ProLink-tagged GPR32, and two parts of beta-Gal complement forming a functional enzyme. Upon substrate (PathHunter(R) Detection reagent) addition, beta-Gal hydrolyzes it and generates a chemiluminescent signal.
The cells were thawed and plated in thawing media containing F-12 HAM (Invitrogen, #11765-054), 10% FBS (Invitrogen, #10082), 1x Glutamine, and 1x Pen/Strep onto the 175-mm flask for 24 hours. Then, thawing media was replaced with Growth media which contains 800microg/mL Geneticin (Invitrogen, #10131) and 300microg/mL Hygromycin B (Invitrogen, #10687) in addition to described above. For the assay, the cells were harvested at ~80% confluent stage with Cell Dissociation buffer (Gibco, #13151), and seeded at 2,500 cells/ 3microL/well in assay media (PathHunter(R) Cell Plating Reagent, DiscoverX, #93-0563R1B) using MultiDrop Combi dispenser (Thermo Scientific, Logan, UT) onto white solid bottom tissue culture-treated 1536-well plates (Greiner # 789173-F) and allowed to attach overnight at 37 degrees C, 95% humidity, 5% CO2, . Next, 23nL/well of compound solutions in DMSO were added with a Pin Tool (Kalypsis, San Diego, CA) to the assay plates. As the basal control (EC0), 23 nL/well of DMSO was used on each plate. The cells were incubated in the presence of compounds or DMSO for 90 minutes at 37 degrees C, 5% CO2. Subsequently, 1.5microL/well of PathHunter(R) Detection Reagent prepared per the manufacturer's instructions was added to the assay plates with BioRAPTR FRDtrade mark dispenser (Beckman Coulter, San Francisco, CA) and incubated for 1 hour at ambient temperature prior to the measurement of the luminescent signal on ViewLux(R) uHTS Microplate Imager (Perkin Elmer, Waltham, MA).

Probable G-protein coupled receptor 32 (Homo sapiens), sequence (O75388 whole entry, looked up): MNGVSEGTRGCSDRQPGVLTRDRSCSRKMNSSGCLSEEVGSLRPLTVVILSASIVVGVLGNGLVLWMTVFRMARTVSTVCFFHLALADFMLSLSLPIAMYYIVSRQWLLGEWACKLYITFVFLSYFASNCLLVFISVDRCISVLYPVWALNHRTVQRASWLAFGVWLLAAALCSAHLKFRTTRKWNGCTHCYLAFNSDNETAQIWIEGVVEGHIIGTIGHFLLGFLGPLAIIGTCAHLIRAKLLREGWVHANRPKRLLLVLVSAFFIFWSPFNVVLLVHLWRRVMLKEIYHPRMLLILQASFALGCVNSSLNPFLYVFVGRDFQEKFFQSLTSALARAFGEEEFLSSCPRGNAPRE

| SMILES | activation |
| --- | --- |
| CC(=O)c1ccc(N2CCN(C3C(=O)c4ccccc4N3C(C)=O)CC2)cc1 (stereo not given) | -28.3% (inactive) |
| CC(C)(C)c1ccc(S(=O)(=O)Nc2ccc(O)c(Sc3nc4ccccc4s3)c2)cc1 | 2.42% (inactive) |
| CCOc1ccc(N(CC)C(=O)c2cc3c(=O)oc4ccccc4c3s2)cc1 | 21.3% (inactive) |
| Cc1ccccc1OCC(=O)Nc1nnc(S(=O)(=O)N2CCCC2)s1 | 5.36% (inactive) |
| Cc1ccc(/C=C(\C#N)C(=O)Nc2cc(C)ccc2C)cc1 | 98.1% (active) |
| COC(=O)c1ccc(Cn2c(SCC(=O)N(C)c3ccccc3)nc3ccccc32)cc1 | -14.8% (inactive) |
| COc1ccc2cc(-c3nc(Cl)c4c5c(sc4n3)CC(C)CC5)c(=O)oc2c1 (stereo not given) | -14.3% (inactive) |
| Cc1cccc(NC(=O)C2CCCN2S(=O)(=O)c2cccc3nsnc23)c1C (stereo not given) | 8.79% (inactive) |
| Cc1ccc(-c2cnc(NCc3ccc(C(C)C)cc3)n2C)cc1 | -44.5% (inactive) |
| CCC(Sc1nnc(-c2ccc(OC)cc2)c(-c2ccc(OC)cc2)n1)C(=O)NC1CCCCC1 (stereo not given) | -11.5% (inactive) |
| Cc1ccccc1CNC(=O)Cn1c(C)c2cnn(-c3ccccc3)c(=O)c2c1C | -12.3% (inactive) |
| CC(=O)Nc1ccc(NC(=O)C2CCCN(S(=O)(=O)c3ccc4c(c3)CCCC(=O)N4)C2)cc1 (stereo not given) | 16.8% (inactive) |
| O=C(CSc1ncc(CO)n1Cc1ccc(F)cc1)NCc1ccco1 | 7.63% (inactive) |
| CN1CC[C@H](c2c(O)cc(O)c3c(=O)cc(-c4ccccc4Cl)oc23)[C@H](O)C1 | -16.5% (inactive) |
| COc1ccc(OC)c(NC(=O)CSc2nc3ccccc3nc2N2CCCCC2)c1 | -20.5% (inactive) |
| COc1ccc(Cl)cc1NC(=O)NCC1CCN(Cc2ccccc2F)CC1 | -10.4% (inactive) |
| CC1=C(c2ccc(C)cc2)S(=O)(=O)NC1=NCCCN1CCN(c2cc(C)ccc2C)CC1 | 84.3% (active) |
| CCOc1cccc(C(=O)Nc2nnc(S(=O)(=O)N(C)c3ccc(C)cc3)s2)c1 | 63.1% (active) |
| COc1ccccc1N1CCN(CCCNC(=O)c2cnn(-c3ccccc3Cl)c2C2CCN(C(=O)OC(C)(C)C)CC2)CC1 | -18.9% (inactive) |
| CCOc1ccc(CCNC(=O)CSc2cc(=O)n(C)c3ccc(Cl)cc23)cc1OCC | -7.71% (inactive) |
| Cc1c(C)n(Cc2ccc(Cl)cc2)c2ccc(C(=O)N3CCN(c4ccccc4F)CC3)cc12 | -26.9% (inactive) |
| CCc1ccccc1NC(=O)N1CCC2(CC1)Oc1ccccc1C(=O)N2Cc1ccccc1F | -16.7% (inactive) |

| SMILES | activation |
| --- | --- |
| CCn1cc(CCC(=O)NCc2ccc(F)cc2)c2ccccc21 | -18.2% (inactive) |
| Cc1ccc(O)c(NC(=O)CCS(=O)(=O)c2nc(-c3ccc4c(c3)OCO4)cc(C(F)(F)F)n2)c1 | -25.7% (inactive) |
| O=C(CSc1n[nH]c(-c2ccccc2)n1)N1CCCCC1 | 7.63% (inactive) |
| CC(C)(C)c1ccc(S(=O)(=O)N2CCN(C(=O)c3cc(-c4ccc(Br)cc4)n[nH]3)CC2)cc1 | -6.87% (inactive) |
| Cc1nn(Cc2ccc(F)cc2)c(C)c1NC(=O)c1cc(CC(C)C)on1 | 86.4% (active) |
| COc1cc(OC)cc(C(=O)Nc2c(C(=O)Nc3ccc(F)cc3)oc3ccccc23)c1 | 1.9% (inactive) |
| CCOc1ccc(CCNC(=O)c2csc3c2CCCCC3)cc1 | 3.74% (inactive) |
| O=C(c1cnn(-c2ccc(F)cc2)c1-n1cccc1)N1CCN(c2ccc(F)cc2)CC1 | 19% (inactive) |
| Cc1ccc(Cl)cc1N(C)C(=O)C1CCCN(c2ncnc3onc(-c4ccc(F)cc4)c23)C1 (stereo not given) | -22% (inactive) |
| Cc1ccc2cccc(NC(=O)C(C)Oc3ccc(C)c(C)c3)c2n1 (stereo not given) | -2.89% (inactive) |
| CCCC12CN3CC(C)(CN(C1)C3c1ccccc1Cl)C2=O (stereo not given) | -8.25% (inactive) |
| COc1ccc(-c2nc(CCNC(=O)c3ccc(Br)o3)cs2)cc1 | 6.04% (inactive) |
| COc1cc(CNCCSc2nnnn2C)ccc1OCc1c(F)cccc1Cl | 14.1% (inactive) |
| CC(C)Cn1c(=O)c2ccccc2n2c(-c3cccc(Cl)c3)nnc12 | -0.202% (inactive) |
| Cc1ccc(C(=O)Nc2ccc(OCc3cc(=O)n4c(C)csc4n3)cc2)cc1 | 3.91% (inactive) |
| O=C(CSc1oc(-c2ccccc2)nc1S(=O)(=O)c1ccc(Br)cc1)NC1CCCCC1 | -14.8% (inactive) |
| COc1ccc(NC(=O)CCc2nnc3n(CC(C)C)c(=O)c4ccccc4n23)cc1OC | 10.7% (inactive) |
| COc1cccc(-c2nnc3n(CCc4ccccc4)c(=O)c4ccccc4n23)c1O | 77.1% (active) |
| Cc1ccc(NC(=O)C(Cc2ccccc2)NS(=O)(=O)c2ccc3c(c2)oc(=O)n3C)cc1C (stereo not given) | 4.78% (inactive) |
| CC(C)c1ccc(S(=O)(=O)Nc2ccc(O)c(Sc3nc4ccccc4s3)c2)cc1 | 70.6% (active) |
| COc1cccc(NC(=O)Nc2ccc3c(c2)N(C)C(=O)c2ccccc2S3)c1 | 4.16% (inactive) |
| Cc1cccc(-n2ncc(C(=O)N3CCc4ccccc4C3)c2C2CCN(C(=O)OC(C)(C)C)CC2)c1 | -17.8% (inactive) |

| SMILES | activation |
| --- | --- |
| COc1ccc(CNC(=O)CCc2c(C)nn(-c3ccc(N4CCCC4)nn3)c2C)cc1 | -8.15% (inactive) |
| O=C(Nc1cccc(-c2nc3ccccc3o2)c1)c1cccc(Br)c1 | -18.9% (inactive) |
| Cc1ccc(NC(=O)Cn2c(=O)n(-c3ccccc3)c(=O)c3c4c(sc32)CCCC4)cc1 | -1.44% (inactive) |
| CCOc1ccc(-c2n[nH]c3c2C(c2ccccc2OC)N(c2ccc(Br)cc2)C3=O)cc1 (stereo not given) | -5.97% (inactive) |
| Cc1ccc(C)c(N2CCN(C(=O)Cc3c(C(=O)O)c(C)cn3C)CC2)c1 | -4.29% (inactive) |
| CC(Nc1ccc(-c2nc(-c3ccco3)no2)cc1[N+](=O)[O-])c1ccccc1 (stereo not given) | -14.5% (inactive) |
| Cc1ccc(Cl)cc1NC(=O)/C(C#N)=C\c1cn(Cc2ccc(F)cc2)c2ccccc12 | 7.85% (inactive) |
| COc1ccc(-c2c(C)c3ccc(O)c(CN4CCCC4)c3oc2=O)cc1OC | -5.21% (inactive) |
| O=C(Nc1cc(C(F)(F)F)ccc1Cl)c1cc2nc(-c3ccc4c(c3)OCO4)cc(C(F)(F)F)n2n1 | -10.2% (inactive) |
| Oc1c(C(c2ccc(F)cc2)N2CCN(Cc3ccccc3)CC2)sc2nc(-c3ccco3)nn12 (stereo not given) | 64.8% (active) |
| Cc1ccc(C(=O)Nc2ccccc2F)cc1S(=O)(=O)N1CCOCC1 | 2.32% (inactive) |
| Cn1nnnc1SCCNCc1ccc(Cl)c(Cl)c1 | -5.94% (inactive) |
| COCCNC(=O)c1ccc2c(c1)N(Cc1cccc(Cl)c1)C(=O)c1ccccc1S2(=O)=O | -32.3% (inactive) |
| COc1ccccc1NC(=O)Cn1cnc2ccc(S(=O)(=O)N3CCC(C)CC3)cc2c1=O | 14.7% (inactive) |
| CCN(CCCNC(=O)CSc1cc(=O)n(C)c2cc(Cl)ccc12)c1cccc(C)c1 | 3.23% (inactive) |
| O=C(Nc1nc2c(s1)CCCC2)c1ccccc1F | -7.97% (inactive) |
| CCN(CC)CCNC(=O)c1cc2c(=O)oc3ccc(C)cc3c2s1 | 67.3% (active) |
| CCOC(=O)c1c(C)[nH]c(CCC(=O)NCCCN2CCN(c3cccc(Cl)c3)CC2)c1C | 3.48% (inactive) |
| CCC(=O)N1CCc2cc(Br)cc(S(=O)(=O)NCc3ccc(Cl)cc3)c21 | 19.3% (inactive) |
| COc1ccccc1CNc1nccn(-c2ccc(F)cc2)c1=O | 30.2% (inactive) |
| CCCCN(CCCC)CCC(O)c1cc2c(Cl)cc(Cl)cc2c2cc(C(F)(F)F)ccc12 (stereo not given) | 98.9% (active) |
| Cc1ccc(C)c(N2CCN(C(=O)Cn3nc(C)c4sc5ccccc5c4c3=O)CC2)c1 | -8.71% (inactive) |

| SMILES | activation |
| --- | --- |
| COc1ccc(-c2noc(CCC(=O)N(C)c3ccccc3C)n2)cc1 | 107% (active) |
| CCC(=O)N1CCc2cc(S(=O)(=O)NC(CC(C)C)C(=O)NCCc3cccc(C)c3)ccc21 (stereo not given) | 64.6% (active) |
| Cc1cccc(NC(=O)Cn2nc(-c3ccc(Cl)cc3)c3ccccc3c2=O)c1 | -2.07% (inactive) |
| Brc1cccc(-c2nnn3c2nc(NC2CCCCC2)c2ccccc23)c1 | -7% (inactive) |
| COc1ccc(-n2ccnc(NCCc3ccc(Cl)cc3)c2=O)cc1OC | 105% (active) |
| CC(C)CC(=O)Nc1nnc(S(=O)(=O)N(C)c2ccc(Cl)cc2)s1 | -5.88% (inactive) |
| O=C(COCc1cc(-c2ccc3c(c2)OCO3)on1)N1CCN(c2cccc(Cl)c2)CC1 | -10.3% (inactive) |
| CCn1cc(C(=O)OCC(=O)Nc2cc(C)cc(C)c2)c(=O)c2ccc(C)nc21 | 20.2% (inactive) |
| CCC(C(=O)OCCN(CC)CC)c1ccccc1 (stereo not given) | 1.87% (inactive) |
| O=C1N(Cc2ccccc2)c2ccc(Cl)cc2C1(O)c1c[nH]c2ccccc12 (stereo not given) | 116% (active) |
| CCc1nc2c(cnn2-c2ccc(C)cc2)c(=O)n1-c1ccc(C)cc1 | -4.43% (inactive) |
| O=C(OCc1ccccc1)c1ccc(O)cc1 | 68.1% (active) |
| Cc1ccc(OCC(=O)Nc2ccc(OCc3cc(=O)n4c(C)csc4n3)cc2)cc1C | -16.1% (inactive) |
| O=C(Nc1ccccc1Br)c1cc(CN2CCCC2)on1 | -9.24% (inactive) |
| COc1cccc(CNC(=O)CCc2nc(-c3ccc(C)cc3)no2)c1 | 92.5% (active) |
| COc1ccc(CCC(=O)NCCc2csc(-c3ccc(Cl)cc3)n2)cc1 | 65.3% (active) |
| COc1cccc(C(=O)Nc2nnc(S(=O)(=O)N3CCOCC3)s2)c1 | 69.6% (active) |
| CCc1cccc(NC(=O)c2cc(-c3ccccc3)n[nH]2)c1 | -0.275% (inactive) |
| Cc1ccc(-n2c(=O)c3cccnc3n2CC(=O)Nc2ccccc2C(F)(F)F)cc1C | -16.8% (inactive) |
